High-throughput results (PubChem BioAssay)
A selection: hits, their analogues and other compounds. The true share with any hit is near 5.1%.
Tau fluor cs – Counterscreen qHTS for Inhibitors of Tau Fibril Formation, Fluorescence Polarization; tau K18 P301L Alexa594 fluorescence, heparin fibrillization; Potency, µM (titrated, usually from 57.7 µM), for the others: at the highest dose activity change, negative = decrease; 280,000 tested, 0.93% active; AID 1463, 2008; note: potency is the fitted concentration of half-maximal effect; nearly all actives have a fitted effect of over 55% in size
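Human tau K18 P301L (15 uM unlabeled, 0.24 uM Alexa 594-labeled) in 100 mM sodium acetate pH 7 with 20 uM heparin, 6 hr at 37 C. ThT 30 uM added, 1 hr ambient; Alexa 594 FP and total fluorescence read at 555/632 nm.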
NPSR antagonist – qHTS Assay for Antagonists of the Neuropeptide S Receptor: cAMP Signal Transduction. CHO-NPSR cells, cAMP TR-FRET, antagonist mode. Potency, µM (highest dose often 38.3 µM), inactives show at the top dose activity change, negative = inhibition, actives largely listed as inhibitors. 220,000 tested, 1% active; note: potency is the fitted concentration of half-maximal effect; nearly all actives have a fitted effect of over 50% in size
PNC assembly inh – High Content Assay for Compounds that inhibit the Assembly of the Perinucleolar Compartment. PC3M PTB-GFP, PNC prevalence imaging, 16 h; hits give low values. activity change (PNC), negative = inhibition, % at 10 µM. 140,000 tested, 3.1% active;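 active = readout at or below -70, meaning at least 70% loss of cells showing the perinucleolar compartment, a nuclear body marking cancer cells; inconclusive = readout between -30 and a set limit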;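 note: plate controls were DMSO wells for no effect and camptothecin positive control wells for full effect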
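PC3M cells stably expressing PTB-GFP, 750–1000 cells/well, treated 16 h at 37 °C with compound (23 nl of library stock), in duplicate. After paraformaldehyde fixation and Hoechst stain, imaged at 20x; PNC prevalence scored by image analysis.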
Tau FP inhib – qHTS for Inhibitors of Tau Fibril Formation, Fluorescence Polarization; Microtubule-associated protein tau (Homo sapiens), P10636; K18 P301L tau heparin fibrillization, Alexa594 FP, 6 h; Potency, µM (titrated, usually from 57.7 µM), for inactives: at the top dose activity, negative = inhibition, most hits filed as inhibitors; 280,000 tested, 0.39% active; AID 1468, 2008; note: potency is the fitted concentration of half-maximal effect; nearly all actives have a fitted effect of over 55% in size
Target sequence (P10636 561-689 P618L limits assumed): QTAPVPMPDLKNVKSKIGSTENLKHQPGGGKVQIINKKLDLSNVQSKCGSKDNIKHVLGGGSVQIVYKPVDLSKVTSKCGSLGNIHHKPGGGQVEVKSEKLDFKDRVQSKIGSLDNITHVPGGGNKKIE
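Human K18 P301L fragment (15 uM unlabeled plus 0.24 uM Alexa 594-labeled) in 100 mM sodium acetate pH 7 with compound, aggregation induced by 20 uM heparin for 6 hr at 37 C. ThT (30 uM) added for 1 hr, then Alexa 594 FP read.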
Tau fibril ThT – qHTS for Inhibitors of Tau Fibril Formation, Thioflavin T Binding | Microtubule-associated protein tau (Homo sapiens), P10636 | recombinant tau K18 P301L, heparin-induced fibrillization, ThT fluorescence | Potency, µM (top dose mostly 57.4 µM), inactives show at the top dose activity, negative = inhibition, usual class: inhibitors | 270,000 tested, 2.1% active | AID 1460, 2008; note: potency is the fitted concentration of half-maximal effect; nearly all actives have a fitted effect of over 55% in size
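Using a mix of unlabeled (15 uM) and Alexa 594-labeled (0.24 uM) tau K18 P301L, heparin-triggered fibrillization over 6 hr at 37 C was scored by ThT fluorescence.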
JMJD2E inh – qHTS Assay for Inhibitors of Human Jumonji Domain Containing 2E (JMJD2E); Potency, µM (titrated, usually from 57.1 µM), for inactives: at the top dose activity change, negative = inhibition, usual class: inhibitors; 230,000 tested, 1.6% active; Lysine-specific demethylase 4E (Homo sapiens), B2RXH2; JMJD2E catalytic domain, FDH-coupled NADH fluorescence (FDH is formaldehyde dehydrogenase);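 note: potency is the fitted concentration of half-maximal effect; 0% = wells with enzyme and -100% = buffer wells without enzyme; nearly all actives have a fitted effect of over 50% in size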
Target sequence (B2RXH2 1-337 limits assumed): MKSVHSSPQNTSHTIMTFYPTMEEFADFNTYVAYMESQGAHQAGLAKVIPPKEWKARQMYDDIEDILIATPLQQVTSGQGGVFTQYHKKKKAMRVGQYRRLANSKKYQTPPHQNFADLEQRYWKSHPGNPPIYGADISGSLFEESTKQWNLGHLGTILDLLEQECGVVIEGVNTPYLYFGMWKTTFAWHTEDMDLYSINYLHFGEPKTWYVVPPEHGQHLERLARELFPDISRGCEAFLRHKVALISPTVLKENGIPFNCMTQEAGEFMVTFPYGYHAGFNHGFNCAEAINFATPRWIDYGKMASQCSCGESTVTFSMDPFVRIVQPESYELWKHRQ
* hit, by the source's call; [ ] = dose if it differs, or a comment. Unless noted, calls come from the whole dose curve; as a rule, active = well fitted curve in the direction sought with a large enough effect; inconclusive = small, poorly fitted or top-dose-only effect, or another doubt; inactive = no such curve, though single readings can be large; an effect the other way counts as inactive or inconclusive. Unless noted, % is set by controls: 0 for no effect and ±100 for the full control effect.

COc1ccccc1NC(=O)C1=C(C)Nc2ncnn2C1c1cccn1C (centres undefined) was read as Tau fluor cs 0%, Tau FP inhib -7% and Tau fibril ThT 9%.
For Nc1c(C(=O)Nc2ccc(Br)cc2)sc2nc(-c3ccco3)ccc12 the results were Tau fluor cs inconclusive, NPSR antagonist inconclusive, PNC assembly inh -16, Tau FP inhib 5%, Tau fibril ThT 5µM* and JMJD2E inh inconclusive.
`BrC(=C\c1ccccc1)/C=N/Nc1nc2ccccc2[nH]1` gave Tau fluor cs inconclusive, NPSR antagonist -30%, PNC assembly inh 4, Tau FP inhib -9%, Tau fibril ThT 25µM* and JMJD2E inh 3%.
O=C1/C(=C/c2ccc(O)cc2)SC(=S)N1CC1CCCO1 (centres undefined) was read as Tau fluor cs 13µM*[quencher], NPSR antagonist 9%[7.67 µM], Tau FP inhib inconclusive, Tau fibril ThT 10µM* and JMJD2E inh -7%.
For C/C(=N\NC(=O)CN(c1ccccc1)S(C)(=O)=O)c1ccccc1O the results were Tau fluor cs -11%, NPSR antagonist -1%, Tau FP inhib -10%, Tau fibril ThT 2% and JMJD2E inh 18µM*.
Screening O=C(c1ccco1)N1CCN(CC(O)COc2ccc3oc4ccccc4c3c2)CC1 (centres undefined) returned Tau fluor cs -16%, NPSR antagonist -3%[46.1 µM], PNC assembly inh -93*, Tau FP inhib -3%, Tau fibril ThT inconclusive and JMJD2E inh -5%.
CCOc1ccc(N2Nc3n[nH]c(N)c3N2)cc1 was read as Tau fluor cs inconclusive, NPSR antagonist -14%[46.1 µM], PNC assembly inh inconclusive, Tau FP inhib 1%, Tau fibril ThT 13µM* and JMJD2E inh -2%.
`O=[N+]([O-])c1ccc(Oc2ccc(S(=O)(=O)Nc3ccccc3)cc2)cc1` gave Tau fluor cs inconclusive, NPSR antagonist -20%, PNC assembly inh 43, Tau FP inhib 1%, Tau fibril ThT -11% and JMJD2E inh 4%.
Screening COc1cccc(OCCNc2cc(N3CCOCC3)ccc2[N+](=O)[O-])c1 returned Tau fluor cs inconclusive, NPSR antagonist -17%, PNC assembly inh inconclusive, Tau FP inhib 4%, Tau fibril ThT 11µM* and JMJD2E inh 2%.
Cc1ccc(O)c(N=NC2=C(O)CC(C)(C)CC2=O)c1 was read as Tau fluor cs -13%, NPSR antagonist -17%, PNC assembly inh inconclusive, Tau FP inhib -3%, Tau fibril ThT inconclusive and JMJD2E inh 0.56µM*.
`Cc1cc(/C=C2\SC(=Nc3ccc(F)cc3)NC2=O)c(C)n1-c1ccc(S(N)(=O)=O)cc1` gave Tau fluor cs inconclusive, NPSR antagonist 10µM*, PNC assembly inh -99*, Tau FP inhib 10%, Tau fibril ThT 14µM* and JMJD2E inh -8%.
`CCC(=O)N1c2ccccc2CC1C(=O)NCCN1CCN(c2cccc(C)c2C)CC1` (centres undefined) gave Tau fluor cs -6%, Tau FP inhib -2% and Tau fibril ThT -2%.
CC(=O)c1ccc(OCC(=O)c2ccc(-c3ccccc3)cc2)cc1 was read as Tau fluor cs -4%, NPSR antagonist -4%, PNC assembly inh -87*, Tau FP inhib -4%, Tau fibril ThT inconclusive and JMJD2E inh 1%.
For CCOC(=O)C1=C(C)N=C2SC(C)C(=O)N2C1c1ccc(OC(C)=O)c(OC)c1 (centres undefined) the results were Tau fluor cs -4%, NPSR antagonist -10%[46.1 µM], PNC assembly inh -100*, Tau FP inhib 0%, Tau fibril ThT -8% and JMJD2E inh -3%.
Screening Cc1nnc(NC(=O)C(C)Oc2ccc3c(C)cc(=O)oc3c2)s1 (centres undefined) returned Tau fluor cs -4%, NPSR antagonist -6%[46.1 µM], PNC assembly inh -107*, Tau FP inhib -3%, Tau fibril ThT -6% and JMJD2E inh inconclusive.
Cc1onc(-c2ccccc2)c1C(=O)NC(=S)NNC(=O)c1ccco1 was read as Tau fluor cs -15%, NPSR antagonist 20%, Tau FP inhib 3%, Tau fibril ThT -14% and JMJD2E inh -23%.
`CCOC(=O)N=Nc1c(O)n(CC)c2ccccc12` gave Tau fluor cs -4%, NPSR antagonist -1%, PNC assembly inh -9, Tau FP inhib 2%, Tau fibril ThT -12% and JMJD2E inh 5%.
For COc1ccc(C(=O)c2cnc3ccc(C)cc3c2S(=O)(=O)c2ccccc2)cc1 the results were Tau fluor cs -22%, Tau FP inhib -12% and Tau fibril ThT -18%.
Screening Cc1ccc(S(=O)(=O)c2nnn3c2nc(NC(C)C)c2sccc23)cc1 returned Tau fluor cs -20%, Tau FP inhib -23% and Tau fibril ThT -8%.
For COc1ccc(/C(C#N)=C/c2ccccn2)cc1 the results were Tau fluor cs -26%, NPSR antagonist 40%, Tau FP inhib -5%, Tau fibril ThT inconclusive and JMJD2E inh inconclusive.
For CCOCCCNC(=O)C(c1ccc(Cl)cc1)N(Cc1cccs1)C(=O)c1ccc(NC(C)=O)cc1 (centres undefined) the results were Tau fluor cs -16%, Tau FP inhib 2% and Tau fibril ThT -4%.
Cc1c(Cl)cccc1N/C(=N/S(=O)(=O)c1cccs1)c1ccccc1 was read as Tau fluor cs -11%, NPSR antagonist 39%, Tau FP inhib 2%, Tau fibril ThT -4% and JMJD2E inh -1%.
For CCOc1ccc(-c2nnc(SCC(=O)Oc3ccccc3)o2)cc1 the results were Tau fluor cs -12%, Tau FP inhib -1% and Tau fibril ThT -9%.
O=S(=O)(Nc1ccc(S(=O)(=O)Nc2ccccc2)cc1)c1ccccc1 was read as Tau fluor cs -13%, NPSR antagonist -13%[46.1 µM], PNC assembly inh 24, Tau FP inhib -9%, Tau fibril ThT 7% and JMJD2E inh 2%.
For O=C(N/N=C\c1ccc(-c2ccccc2[N+](=O)[O-])o1)C1COc2cc3ccccc3cc2O1 (centres undefined) the results were Tau fluor cs inconclusive, NPSR antagonist -28%[46.1 µM], PNC assembly inh inconclusive, Tau FP inhib inconclusive, Tau fibril ThT 11µM* and JMJD2E inh -7%.
`Cc1ccccc1/C=C/c1cc[n+](C)cc1` gave Tau fluor cs -4%, NPSR antagonist -13%, Tau FP inhib 0%, Tau fibril ThT -10% and JMJD2E inh 25µM*.
